Source: the supplement of paper PMC3334620
The full ranking holds about 33,000 sequences; the median of “E-score (-0.5 to 0.5)” is about -0.011, and the highest 2% start at about 0.28. This excerpt belongs to a sample that is enriched for the highest values.

Biological target: T1, Gcr1 (UniProt P07261)
T1 sequence: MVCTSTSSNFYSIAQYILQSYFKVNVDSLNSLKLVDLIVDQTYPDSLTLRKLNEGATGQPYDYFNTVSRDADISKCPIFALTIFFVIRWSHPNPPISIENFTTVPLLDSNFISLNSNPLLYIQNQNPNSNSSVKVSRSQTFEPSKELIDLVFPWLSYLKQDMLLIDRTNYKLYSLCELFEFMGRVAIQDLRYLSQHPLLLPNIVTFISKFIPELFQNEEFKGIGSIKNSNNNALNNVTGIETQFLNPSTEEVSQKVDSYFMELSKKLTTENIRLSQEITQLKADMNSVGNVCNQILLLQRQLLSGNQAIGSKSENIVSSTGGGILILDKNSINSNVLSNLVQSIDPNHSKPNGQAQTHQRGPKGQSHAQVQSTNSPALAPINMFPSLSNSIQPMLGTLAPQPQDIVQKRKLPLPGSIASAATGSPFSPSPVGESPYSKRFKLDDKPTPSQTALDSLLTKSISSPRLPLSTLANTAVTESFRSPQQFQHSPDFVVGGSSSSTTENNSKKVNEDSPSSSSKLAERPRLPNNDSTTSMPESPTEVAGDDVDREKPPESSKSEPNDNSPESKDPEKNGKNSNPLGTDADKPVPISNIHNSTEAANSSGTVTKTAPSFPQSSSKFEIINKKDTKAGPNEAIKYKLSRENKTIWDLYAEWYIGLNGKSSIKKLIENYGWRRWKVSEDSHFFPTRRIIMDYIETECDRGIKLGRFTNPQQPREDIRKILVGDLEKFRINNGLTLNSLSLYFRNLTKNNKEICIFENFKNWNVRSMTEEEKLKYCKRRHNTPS
Test: PBM E-score (8-mer binding enrichment) (E-score (-0.5 to 0.5)); higher = stronger / more preferred TF binding
Conditions: protein concentration: 100 nM; construct: GST-full length
Protocol: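 Universal 'all 10-mer' protein binding microarrays (Agilent AMADID 015681) probed with GST-tagged S. cerevisiae TFs (full-length or DBD) made by in vitro transcription/translation (PURExpress), about 100-200 nM. Bound TF was detected with fluorescent anti-GST. Each ungapped 8-mer (which stands for itself and its reverse complement) is scored by the PBM enrichment score (E-score), a modified Wilcoxon-Mann-Whitney statistic from -0.5 to +0.5, computed with the Universal PBM Analysis Suite. Scale: above 0.35 generally sequence-specific binding.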

| Sequence | PBM E-score |
| --- | --- |
| TTCCACAA | 0.347 |
| ATTCCACG | 0.0676 |
| AAGGCGAA | -0.0278 |
| GCTTCTCC | 0.27 |
| TATTTGGA | 0.313 |
| AAAAGGAC | 0.0425 |
| GATTAAAA | 0.249 |
| ACCTATCC | 0.0168 |
| AAATAGGA | 0.335 |
| AGACCGCT | -0.2 |
| GCGCAGCA | -0.0801 |
| CGGGCTGA | -0.241 |
| CCTTAAAG | 0.0175 |
| GAGCGTGC | -0.1 |
| CCAGAAAA | 0.335 |
| ACCAGCTC | -0.149 |
| CGCCGCAC | 0.0199 |
| ACTAGCGG | -0.0781 |
| AGCACCAC | 0.235 |
| GAAGCCAA | 0.29 |
| GAATGGAA | 0.225 |
| ATGGAACG | -0.0103 |

| Sequence | PBM E-score |
| --- | --- |
| CGCAGCCC | 0.324 |
| AGTTTCAT | 0.116 |
| AAGCAACC | 0.0616 |
| CGGAACCG | 0.18 |
| ACTGCACC | 0.014 |
| GCTTCTCA | 0.299 |
| ATTCCAAC | 0.221 |
| CCTGGATC | -0.00306 |
| ACTCCTTA | 0.0309 |
| GCAGCTAA | 0.329 |
| AAACAGAG | -0.244 |
| TGGATCAA | -0.0326 |
| GCGCATAC | 0.0321 |
| CTACAGGA | 0.204 |
| GCTTGGAA | -0.114 |
| GACAAGAC | 0.0539 |
| CGGCGTCC | 0.412 |
| CAAGAAGC | 0.24 |
| GTTTTGGA | 0.122 |
| CCCCAAGC | -0.00278 |
| ACACTAAG | -0.00776 |
| TAACCTGA | -0.2 |

| Sequence | PBM E-score |
| --- | --- |
| AGTAGAAC | 0.0351 |
| ATAATTAC | 0.0678 |
| ATAGTGGG | 0.308 |
| AATAGAGG | 0.297 |
| CAATCTCC | 0.0196 |
| CCAGAGCG | -0.144 |
| CAGCTGCG | 0.061 |
| CCCTCAGC | -0.0815 |
| ATGTACAC | 0.00539 |
| GGCAAACA | -0.14 |
| GTCCTAAA | 0.21 |
| GACTGGCC | -0.151 |
| ACTAATGC | 0.0263 |
| GGGGACCA | 0.194 |
| TCAAAACA | 0.0365 |
| TACAAAAA | 0.0752 |
| GACCACAA | 0.0254 |
| ATGTGCCG | -0.205 |
| GGAGTCCC | 0.286 |
| AGCGCCCC | 0.153 |
| CATAGGAA | 0.134 |
| CGGAGCCG | 0.0209 |

| Sequence | PBM E-score |
| --- | --- |
| AATCAGAC | 0.0464 |
| CCCGGGGC | 0.0219 |
| AGGGAAGC | 0.281 |
| CTGGTCGA | -0.3 |
| CTGTTCCC | -0.0872 |
| CGACGCGC | 0.0401 |
| AATAAGAG | 0.0844 |
| TGGCACAA | -0.0481 |
| CTACTATA | 0.282 |
| AGGATTGA | 0.106 |
| CAGATTCA | -0.0169 |
| GAATTCCA | 0.369 |
| ACACCCAC | 0.0847 |
| GGGTTAAC | 0.0316 |
| CCCTTGCA | -0.097 |
| CCCGGATC | 0.256 |
| CCCGCGAC | -0.167 |
| CTTGGTTC | 0.149 |
| ACGGCGCC | 0.312 |
| AGGAGCCA | 0.214 |
